# ± gives the standard deviation of the averaged measurements.
# What was measured:
# Experiment in all cases: promoter activity interaction Z-score (Lux/OD deviation from empty-vector control); higher = stronger promoter induction by the compound
# [1] = test system: E. coli BW25113 acrABp lux reporter
# Method in brief: (§1)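 In 384-well plates, 40 µl LB Lennox cultures of E. coli BW25113 with low-copy luxCDABE promoter reporters grew at 37°C. Optical density at 600 nm and light output were recorded every 30 min for 12 h, with windows of 0–8 h for wild type and 1–9 h for deletion strains, and wells under 10% of the median growth value were left out. Each value is a Z-transformed residual of growth-normalised luminescence fitted against a control.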
# [2] = test system: E. coli BW25113 micFp lux reporter
# Method in brief: as §1
# [3] = test system: E. coli BW25113 ompFp lux reporter
# Method in brief: as §1
# [4] = test system: E. coli BW25113 robp lux reporter
# Method in brief: as §1
# [5] = test system: E. coli BW25113 soxSp lux reporter
# Method in brief: as §1
# [6] = test system: E. coli BW25113 tolCp lux reporter
# Method in brief: as §1
# [7] = 0.048 µg/ml, genetic background: wild type
# [8] = 0.048 µg/ml, genetic background: ΔmarA
# [9] = 0.048 µg/ml, genetic background: Δrob
# [10] = 0.048 µg/ml, genetic background: ΔsoxS
# [11] = 0.1 µg/ml, genetic background: wild type
# [12] = 0.1 µg/ml, genetic background: ΔmarA
# [13] = 0.1 µg/ml, genetic background: Δrob
# [14] = 0.1 µg/ml, genetic background: ΔsoxS
# [15] = 0.19 µg/ml, genetic background: wild type
# [16] = 0.19 µg/ml, genetic background: ΔmarA
# [17] = 0.19 µg/ml, genetic background: Δrob
# [18] = 0.19 µg/ml, genetic background: ΔsoxS
# [19] = 0.38 µg/ml, genetic background: wild type
# [20] = 0.38 µg/ml, genetic background: ΔsoxS
compound,measurement,setting,value
CCC(C)CCCC(=O)N[C@@H](CCN)C(=O)N[C@H](C(=O)N[C@@H](CCN)C(=O)N[C@H]1CCNC(=O)[C@H]([C@@H](C)O)NC(=O)[C@H](CCN)NC(=O)[C@H](CCN)NC(=O)[C@H](CC(C)C)NC(=O)[C@@H](CC(C)C)NC(=O)[C@H](CCN)NC1=O)[C@@H](C)O (stereo partly drawn) [Colistin],promoter activity interaction Z-score,[1]; [7],0.00962 ± 0.11
same,promoter activity interaction Z-score,[1]; [8],-0.167 ± 0.31
same,promoter activity interaction Z-score,[1]; [9],0.139 ± 0.096
same,promoter activity interaction Z-score,[1]; [10],0.0289 ± 0.14
same,promoter activity interaction Z-score,[1]; [11],0.308 ± 0.22
same,promoter activity interaction Z-score,[1]; [12],0.524 ± 0.34
same,promoter activity interaction Z-score,[1]; [13],0.0214 ± 0.021
same,promoter activity interaction Z-score,[1]; [14],-0.00861 ± 0.23
same,promoter activity interaction Z-score,[1]; [15],0.246 ± 0.16
same,promoter activity interaction Z-score,[1]; [16],-0.482 ± 0.29
same,promoter activity interaction Z-score,[1]; [17],0.192 ± 0.051
same,promoter activity interaction Z-score,[1]; [18],-0.0737 ± 0.12
same,promoter activity interaction Z-score,[1]; [19],0.607 ± 0.1
same,promoter activity interaction Z-score,[1]; [20],2.31 ± 2.5
same,promoter activity interaction Z-score,[2]; [7],-0.359 ± 0.049
same,promoter activity interaction Z-score,[2]; [8],0.0434 ± 0.083
same,promoter activity interaction Z-score,[2]; [9],0.0506 ± 0.077
same,promoter activity interaction Z-score,[2]; [10],-0.14 ± 0.12
same,promoter activity interaction Z-score,[2]; [11],-0.48 ± 0.39
same,promoter activity interaction Z-score,[2]; [12],-0.0509 ± 0.014
same,promoter activity interaction Z-score,[2]; [13],0.0439 ± 0.063
same,promoter activity interaction Z-score,[2]; [14],-0.113 ± 0.06
same,promoter activity interaction Z-score,[2]; [15],-0.562 ± 0.18
same,promoter activity interaction Z-score,[2]; [16],-0.217 ± 0.25
same,promoter activity interaction Z-score,[2]; [17],-0.229 ± 0.24
same,promoter activity interaction Z-score,[2]; [18],-0.514 ± 0.082
same,promoter activity interaction Z-score,[2]; [19],-0.607 ± 0.2
same,promoter activity interaction Z-score,[3]; [7],-0.346 ± 0.26
same,promoter activity interaction Z-score,[3]; [8],-0.0916 ± 0.57
same,promoter activity interaction Z-score,[3]; [9],-0.0368 ± 0.43
same,promoter activity interaction Z-score,[3]; [10],0.093 ± 0.28
same,promoter activity interaction Z-score,[3]; [11],-0.267 ± 0.43
same,promoter activity interaction Z-score,[3]; [12],0.449 ± 0.06
same,promoter activity interaction Z-score,[3]; [13],0.19 ± 0.37
same,promoter activity interaction Z-score,[3]; [14],0.15 ± 0.24
same,promoter activity interaction Z-score,[3]; [15],0.073 ± 0.018
same,promoter activity interaction Z-score,[3]; [16],0.452 ± 0.48
same,promoter activity interaction Z-score,[3]; [17],-0.296 ± 0.74
same,promoter activity interaction Z-score,[3]; [18],-0.0443 ± 0.14
same,promoter activity interaction Z-score,[3]; [19],0.0453 ± 0.83
same,promoter activity interaction Z-score,[3]; [20],1.11
same,promoter activity interaction Z-score,[4]; [7],0.161 ± 0.5
same,promoter activity interaction Z-score,[4]; [8],-0.748 ± 0.18
same,promoter activity interaction Z-score,[4]; [9],0.308 ± 0.074
same,promoter activity interaction Z-score,[4]; [10],0.602 ± 0.38
same,promoter activity interaction Z-score,[4]; [11],0.156 ± 0.63
same,promoter activity interaction Z-score,[4]; [12],-0.00162 ± 0.4
same,promoter activity interaction Z-score,[4]; [13],-0.329 ± 0.5
same,promoter activity interaction Z-score,[4]; [14],1.13 ± 0.73
same,promoter activity interaction Z-score,[4]; [15],0.641 ± 1.4
same,promoter activity interaction Z-score,[4]; [16],-0.0677 ± 0.0062
same,promoter activity interaction Z-score,[4]; [17],-0.869 ± 0.76
same,promoter activity interaction Z-score,[4]; [18],-0.113 ± 0.049
same,promoter activity interaction Z-score,[4]; [19],-1.15 ± 0.17
same,promoter activity interaction Z-score,[4]; [20],-1.35 ± 0.85
same,promoter activity interaction Z-score,[5]; [7],-0.0522 ± 0.2
same,promoter activity interaction Z-score,[5]; [8],0.182 ± 0.078
same,promoter activity interaction Z-score,[5]; [9],0.268 ± 0.048
same,promoter activity interaction Z-score,[5]; [10],0.235 ± 0.097
same,promoter activity interaction Z-score,[5]; [11],-0.219 ± 0.34
same,promoter activity interaction Z-score,[5]; [12],0.306 ± 0.074
same,promoter activity interaction Z-score,[5]; [13],0.144 ± 0.06
same,promoter activity interaction Z-score,[5]; [14],0.368 ± 0.28
same,promoter activity interaction Z-score,[5]; [15],-0.09 ± 0.072
same,promoter activity interaction Z-score,[5]; [16],0.135 ± 0.0049
same,promoter activity interaction Z-score,[5]; [17],-0.469 ± 0.47
same,promoter activity interaction Z-score,[5]; [18],0.108 ± 0.33
same,promoter activity interaction Z-score,[5]; [19],-0.417 ± 0.57
same,promoter activity interaction Z-score,[5]; [20],-0.517
same,promoter activity interaction Z-score,[6]; [7],-0.508 ± 0.048
same,promoter activity interaction Z-score,[6]; [8],-0.536 ± 0.12
same,promoter activity interaction Z-score,[6]; [9],0.211 ± 0.004
same,promoter activity interaction Z-score,[6]; [10],0.982 ± 0.44
same,promoter activity interaction Z-score,[6]; [11],-0.675 ± 0.32
same,promoter activity interaction Z-score,[6]; [12],0.378 ± 0.075
same,promoter activity interaction Z-score,[6]; [13],-0.935 ± 0.56
same,promoter activity interaction Z-score,[6]; [14],0.791 ± 0.7
same,promoter activity interaction Z-score,[6]; [15],-0.155 ± 0.13
same,promoter activity interaction Z-score,[6]; [16],-1.61 ± 0.11
same,promoter activity interaction Z-score,[6]; [17],-0.925 ± 0.63
same,promoter activity interaction Z-score,[6]; [18],-0.699 ± 0.78
same,promoter activity interaction Z-score,[6]; [19],-0.255 ± 0.42
same,promoter activity interaction Z-score,[6]; [20],-0.469 ± 0.66
